The values that follow come from ChEMBL document CHEMBL3988442, “University of Dundee, Small-Polar-MMV Screening Library” (2021).

What all share (parameters): scale not given: direction of the effect not stated beside the values
Assay [1] deals with Protein translocase subunit SecA (Escherichia coli (strain K12)) (UniProt P10408). The assay can be described thus: Assay to Identify E. coli SecA ATPase Inhibitors. The following applies: 30 µM. The assay is classed as functional.
In assay [2] the target is T1, Ubiquitin-activating enzyme e1, putative (Leishmania donovani (strain BPK282A1)) (UniProt E9BSI1).
T1 sequence (whole entry): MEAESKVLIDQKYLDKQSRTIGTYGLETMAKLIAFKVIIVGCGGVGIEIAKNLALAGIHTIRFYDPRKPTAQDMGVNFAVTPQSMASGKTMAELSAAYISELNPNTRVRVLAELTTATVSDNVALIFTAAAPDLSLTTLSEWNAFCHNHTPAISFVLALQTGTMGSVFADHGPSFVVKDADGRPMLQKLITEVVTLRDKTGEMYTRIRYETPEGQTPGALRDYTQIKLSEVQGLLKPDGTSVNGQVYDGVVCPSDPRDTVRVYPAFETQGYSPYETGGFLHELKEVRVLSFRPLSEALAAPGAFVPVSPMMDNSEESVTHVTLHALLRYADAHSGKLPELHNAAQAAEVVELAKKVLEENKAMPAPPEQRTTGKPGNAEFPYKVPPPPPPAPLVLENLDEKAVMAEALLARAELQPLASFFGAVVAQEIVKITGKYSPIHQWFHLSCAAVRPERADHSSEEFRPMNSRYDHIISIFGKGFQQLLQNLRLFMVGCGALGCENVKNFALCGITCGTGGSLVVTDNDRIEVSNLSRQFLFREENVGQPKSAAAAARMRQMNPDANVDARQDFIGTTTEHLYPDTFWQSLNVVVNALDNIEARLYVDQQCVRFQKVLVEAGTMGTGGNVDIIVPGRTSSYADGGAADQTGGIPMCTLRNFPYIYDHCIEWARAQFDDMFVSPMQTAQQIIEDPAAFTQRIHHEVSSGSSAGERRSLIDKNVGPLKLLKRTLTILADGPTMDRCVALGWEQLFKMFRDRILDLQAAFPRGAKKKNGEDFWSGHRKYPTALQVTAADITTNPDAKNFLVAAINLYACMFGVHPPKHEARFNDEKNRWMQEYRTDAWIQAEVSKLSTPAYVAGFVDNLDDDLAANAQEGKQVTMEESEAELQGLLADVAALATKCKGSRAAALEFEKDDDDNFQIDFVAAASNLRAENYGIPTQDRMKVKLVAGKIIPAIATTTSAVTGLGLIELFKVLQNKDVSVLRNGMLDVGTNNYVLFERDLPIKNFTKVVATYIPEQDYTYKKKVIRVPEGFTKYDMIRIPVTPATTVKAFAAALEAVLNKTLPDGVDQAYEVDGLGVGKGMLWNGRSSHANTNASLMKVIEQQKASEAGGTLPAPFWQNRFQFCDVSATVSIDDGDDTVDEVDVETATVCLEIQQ
The assay can be described thus: Leishmania donovani Ubiquitin Activating Enzyme (LdE1). The assay is classed as functional. Conditions: 30 µM.

Assay [3] concerns the target AMP-activated protein kinase, AMPK (Homo sapiens) (UniProt P54646+O43741+P54619+Q9UGJ0+Q9Y478+Q13131+Q9UGI9). Nature of the assay: AMP-dependent Kinase enzyme assay. An in vitro enzyme assay that detects ADP turnover that is directly proportional to AMPK activity. This uses naive AMPK that is activated during the assay with MK-8722. It is filed as functional. Conditions: 30 µM.

Assay [4] concerns the target Sialic acid-binding Ig-like lectin 9 (Homo sapiens) (UniProt Q9Y336). The assay can be described thus: Hs-Siglec9 ALPHAscreen SOP 20170721. Conditions: 10 µM. (Bead proximity is the source of the signal in Alpha formats.)
Assay [5] relates to Trypanosoma cruzi. The assay can be described thus: Trypanosoma cruzi phosphomannomutase and mannose-1-phosphate guanylyltransferase assay. It is filed as functional. Conditions: 10 µM.
Assay [6] concerns the target T2, Arginase-2, mitochondrial (Homo sapiens) (UniProt P78540).
T2 sequence (whole entry): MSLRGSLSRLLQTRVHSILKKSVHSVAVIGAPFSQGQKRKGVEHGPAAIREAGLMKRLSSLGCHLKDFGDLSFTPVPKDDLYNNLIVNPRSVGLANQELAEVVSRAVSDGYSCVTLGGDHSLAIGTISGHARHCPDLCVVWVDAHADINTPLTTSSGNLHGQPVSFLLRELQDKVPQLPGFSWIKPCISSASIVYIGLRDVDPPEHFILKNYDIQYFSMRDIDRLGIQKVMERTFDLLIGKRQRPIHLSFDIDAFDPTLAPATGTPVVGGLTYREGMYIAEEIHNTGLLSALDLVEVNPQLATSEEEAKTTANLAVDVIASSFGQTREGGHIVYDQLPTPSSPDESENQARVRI
The assay can be described thus: in vitro enzyme assay to detect the production of urea directly proportional to the activity of Arginase II. Further: in the data most compounds retested in dose-response had high values. The assay is classed as functional. Conditions: 33.3 µM.

The target of assay [7] is T3, Proteasome subunit beta (Trypanosoma cruzi) (UniProt O96673).
T3 sequence (whole entry): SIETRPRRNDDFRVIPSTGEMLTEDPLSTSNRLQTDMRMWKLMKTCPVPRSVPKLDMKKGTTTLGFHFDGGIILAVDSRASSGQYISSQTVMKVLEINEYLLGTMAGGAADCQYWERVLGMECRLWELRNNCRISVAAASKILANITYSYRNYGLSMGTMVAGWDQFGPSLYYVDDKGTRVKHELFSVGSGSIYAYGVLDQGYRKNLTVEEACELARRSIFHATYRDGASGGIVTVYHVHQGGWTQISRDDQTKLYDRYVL
Nature of the assay: Trypanosoma cruzi proteasome chymotrypsin-like activity (TcProtChymo) assay. Further: in the data most compounds retested in dose-response had high values. It is filed as functional. Conditions: 9.37 µM.

Assay [8] is filed under the species Homo sapiens. Nature of the assay: To identify inhibition of the IFN signalling (Jak-Stat) pathway via expression of an eGFP reporter gene under the control of an IFN-stimulated response element (ISRE) containing MxA promoter. The assay is classed as functional. Conditions: 30 µM. On the technique in general: Reporter assays use an easily measured gene product as a stand-in for the process of interest.

In assay [9] the target is T4, Tyrosyl-tRNA synthetase, putative (Trypanosoma cruzi (strain CL Brener)) (UniProt Q4DSP6).
T4 sequence (whole entry): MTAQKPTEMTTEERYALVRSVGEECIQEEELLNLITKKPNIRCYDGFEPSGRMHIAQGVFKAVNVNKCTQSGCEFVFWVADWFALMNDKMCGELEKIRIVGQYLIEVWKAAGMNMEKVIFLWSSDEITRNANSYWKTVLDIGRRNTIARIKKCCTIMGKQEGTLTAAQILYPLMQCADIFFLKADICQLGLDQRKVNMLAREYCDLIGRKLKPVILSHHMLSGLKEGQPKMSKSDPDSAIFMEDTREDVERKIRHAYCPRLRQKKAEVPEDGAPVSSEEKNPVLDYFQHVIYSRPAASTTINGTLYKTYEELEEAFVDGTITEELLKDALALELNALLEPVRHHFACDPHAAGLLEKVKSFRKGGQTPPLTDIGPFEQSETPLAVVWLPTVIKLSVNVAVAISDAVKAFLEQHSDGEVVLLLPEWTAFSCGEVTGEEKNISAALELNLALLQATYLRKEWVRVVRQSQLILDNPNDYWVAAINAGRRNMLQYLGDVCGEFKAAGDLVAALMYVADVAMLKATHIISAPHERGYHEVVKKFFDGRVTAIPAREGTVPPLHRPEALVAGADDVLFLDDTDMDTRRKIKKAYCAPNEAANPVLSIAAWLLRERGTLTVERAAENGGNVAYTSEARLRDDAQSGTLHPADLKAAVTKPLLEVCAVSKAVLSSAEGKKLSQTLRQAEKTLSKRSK
Nature of the assay: Trypanosoma cruzi tyrosyl tRNA synthetase (TcYRS) _High Tyrosine SOP. Further: in the data most compounds retested in dose-response had high values. It is filed as functional. Conditions: 30 µM.

Assay [10] has as its target T4, Tyrosyl-tRNA synthetase, putative (Trypanosoma cruzi (strain CL Brener)). The assay can be described thus: Trypanosoma cruzi tyrosyl tRNA synthetase (TcYRS) SOP. The assay is classed as functional. The following applies: 30 µM.
For assay [11], the target named is Chromo domain-containing protein 1 (Saccharomyces cerevisiae (strain ATCC 204508 / S288c) (Baker's yeast)) (UniProt P32657). The assay can be described thus: ScCHD-1 Enzyme Inhibition Assay. Further: in the data most compounds retested in dose-response had high values. The following applies: 30 µM. It is filed as functional.
Sequence of Chromo domain-containing protein 1 (Saccharomyces cerevisiae (strain ATCC 204508 / S288c) (Baker's yeast)) (P32657 whole entry, the tested form may be a part): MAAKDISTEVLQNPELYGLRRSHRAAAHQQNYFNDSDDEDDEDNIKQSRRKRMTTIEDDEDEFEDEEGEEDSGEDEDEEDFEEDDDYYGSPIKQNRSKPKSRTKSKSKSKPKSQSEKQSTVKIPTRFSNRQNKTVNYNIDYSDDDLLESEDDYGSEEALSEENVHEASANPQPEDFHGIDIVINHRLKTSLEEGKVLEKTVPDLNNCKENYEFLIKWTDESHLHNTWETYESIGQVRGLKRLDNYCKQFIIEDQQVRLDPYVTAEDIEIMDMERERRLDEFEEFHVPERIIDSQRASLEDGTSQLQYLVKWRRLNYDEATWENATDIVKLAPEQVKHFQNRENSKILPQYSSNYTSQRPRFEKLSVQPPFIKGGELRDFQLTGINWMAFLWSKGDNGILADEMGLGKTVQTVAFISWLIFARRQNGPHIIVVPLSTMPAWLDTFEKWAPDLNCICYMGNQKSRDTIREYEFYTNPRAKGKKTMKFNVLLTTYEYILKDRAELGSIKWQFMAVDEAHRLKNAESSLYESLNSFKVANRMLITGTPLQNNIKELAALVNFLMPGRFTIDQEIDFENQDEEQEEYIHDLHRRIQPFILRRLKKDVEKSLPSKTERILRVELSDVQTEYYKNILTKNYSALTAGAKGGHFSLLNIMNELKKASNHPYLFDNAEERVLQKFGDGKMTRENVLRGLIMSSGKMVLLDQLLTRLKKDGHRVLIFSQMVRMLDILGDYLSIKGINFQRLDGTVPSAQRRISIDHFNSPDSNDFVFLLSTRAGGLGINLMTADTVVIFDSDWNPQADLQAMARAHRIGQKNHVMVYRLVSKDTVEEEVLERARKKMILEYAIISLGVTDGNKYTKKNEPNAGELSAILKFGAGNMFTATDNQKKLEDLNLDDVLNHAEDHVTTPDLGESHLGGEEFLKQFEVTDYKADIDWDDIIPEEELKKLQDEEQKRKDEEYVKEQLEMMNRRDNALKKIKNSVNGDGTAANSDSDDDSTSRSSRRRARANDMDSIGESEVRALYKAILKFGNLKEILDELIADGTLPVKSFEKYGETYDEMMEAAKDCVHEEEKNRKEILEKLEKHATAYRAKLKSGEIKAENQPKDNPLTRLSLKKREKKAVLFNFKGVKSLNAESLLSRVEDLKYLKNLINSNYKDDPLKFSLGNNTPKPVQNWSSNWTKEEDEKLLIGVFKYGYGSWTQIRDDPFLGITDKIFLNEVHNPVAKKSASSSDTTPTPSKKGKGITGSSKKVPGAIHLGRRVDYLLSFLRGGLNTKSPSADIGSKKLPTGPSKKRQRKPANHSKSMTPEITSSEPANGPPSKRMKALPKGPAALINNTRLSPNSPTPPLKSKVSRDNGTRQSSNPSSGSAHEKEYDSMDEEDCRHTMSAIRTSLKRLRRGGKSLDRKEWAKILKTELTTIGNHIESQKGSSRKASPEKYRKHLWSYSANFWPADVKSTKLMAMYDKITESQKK

For some of these results: Entries with a potency or affinity are not part of this list.

Sequence of Protein translocase subunit SecA (Escherichia coli (strain K12)) (P10408 whole entry): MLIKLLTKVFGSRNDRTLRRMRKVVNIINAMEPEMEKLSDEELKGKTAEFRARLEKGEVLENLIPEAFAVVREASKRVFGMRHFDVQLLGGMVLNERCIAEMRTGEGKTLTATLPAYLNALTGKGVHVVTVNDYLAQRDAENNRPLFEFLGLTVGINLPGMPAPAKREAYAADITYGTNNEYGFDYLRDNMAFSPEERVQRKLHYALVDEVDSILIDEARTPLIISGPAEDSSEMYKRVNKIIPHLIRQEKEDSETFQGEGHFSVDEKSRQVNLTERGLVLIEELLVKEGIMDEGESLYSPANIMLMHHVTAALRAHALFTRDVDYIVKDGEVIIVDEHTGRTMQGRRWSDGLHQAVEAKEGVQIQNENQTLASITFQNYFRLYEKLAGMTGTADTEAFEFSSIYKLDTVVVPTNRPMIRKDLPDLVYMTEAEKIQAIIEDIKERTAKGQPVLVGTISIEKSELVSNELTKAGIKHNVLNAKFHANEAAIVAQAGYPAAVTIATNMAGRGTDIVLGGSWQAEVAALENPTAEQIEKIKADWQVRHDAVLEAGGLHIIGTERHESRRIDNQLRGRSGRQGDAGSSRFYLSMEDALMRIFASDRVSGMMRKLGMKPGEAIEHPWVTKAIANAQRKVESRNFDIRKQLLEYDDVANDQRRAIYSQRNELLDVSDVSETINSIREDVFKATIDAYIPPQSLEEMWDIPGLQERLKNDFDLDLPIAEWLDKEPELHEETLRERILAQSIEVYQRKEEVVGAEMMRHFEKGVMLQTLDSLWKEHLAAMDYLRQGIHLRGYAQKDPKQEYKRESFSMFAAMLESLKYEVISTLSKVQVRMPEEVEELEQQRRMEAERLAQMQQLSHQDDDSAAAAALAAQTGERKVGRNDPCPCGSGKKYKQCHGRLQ
Sequence of Sialic acid-binding Ig-like lectin 9 (Homo sapiens) (Q9Y336 whole entry): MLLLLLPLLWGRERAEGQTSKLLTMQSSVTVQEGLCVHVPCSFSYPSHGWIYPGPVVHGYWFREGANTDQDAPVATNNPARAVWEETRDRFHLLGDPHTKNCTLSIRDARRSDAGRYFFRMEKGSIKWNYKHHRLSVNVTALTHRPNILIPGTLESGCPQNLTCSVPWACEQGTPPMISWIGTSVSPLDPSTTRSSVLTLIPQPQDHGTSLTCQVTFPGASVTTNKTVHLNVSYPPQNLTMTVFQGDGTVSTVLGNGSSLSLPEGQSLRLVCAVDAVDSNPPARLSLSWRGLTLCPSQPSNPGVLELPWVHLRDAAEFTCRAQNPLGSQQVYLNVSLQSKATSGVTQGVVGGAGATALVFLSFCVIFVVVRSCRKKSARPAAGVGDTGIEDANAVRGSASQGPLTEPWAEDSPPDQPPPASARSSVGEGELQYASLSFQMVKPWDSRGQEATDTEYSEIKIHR

As to `O=C(NS(=O)(=O)c1ccc2c(c1)OCCO2)c1ccc(Br)cc1F`, the Percent Effect in assay [1] is -3.37%; in assay [2] it was -13.9%; in [3], 13.5%; in [4], 1.7%; in assay [5], -2.36%; in [6], 1.07%. Further, the Percent Effect is 12% in [7]; -21.1% in [8]; -13.5% in [9]; -15.2% in assay [10]; -10.5% in assay [11].

For the compound `CC(C)Cc1cc(C(=O)N2CCCC(n3cncn3)C2)[nH]n1` (stereo not drawn), the Percent Effect in [1] was -1.38%; in assay [2] it was 11.4%; in [3] it was 6.88%; in assay [4] it was -0.206%; in assay [5], 1.33%; in assay [6] it was 10.1%. In addition, the Percent Effect was 2.4% in assay [7]; 0.485% in assay [8]; 5.21% in [9]; 12.7% in assay [10]; -22.3% in assay [11].

As for `COCCN(Cc1ccoc1)C(=O)c1c(F)cccc1Cl`, the Percent Effect is -4.43% in assay [1]; 5.2% in assay [2]; 10.7% in assay [3]; 9.59% in assay [4]; -5.62% in [5]; 5.81% in assay [6]. The Percent Effect in assay [7] is 2.44%; in assay [8] it was -5.55%; in [9], 3.17%; in [10] it was 11.5%; in assay [11] it was -5.12%.

Turning to `CCNC(=O)NC(=O)CSC(C)c1c(F)cccc1F` (stereo not drawn), the Percent Effect in assay [1] is -5.95%; in [2], 2.67%; in [3], 1.21%; in assay [4], -3.31%; in assay [5] it was -5.55%; in assay [6], -4.17%. In addition, the Percent Effect was 22.3% in [7]; 10.5% in [8]; 0.546% in assay [9]; -1.24% in [10]; -6.68% in [11].

Take `COCCNC(=O)C1(c2ccccc2C)CCOCC1`: the Percent Effect is -6.97% in assay [1]; 2.7% in [2]; -2.99% in assay [3]; -1.02% in [4]; -5% in assay [5]; 4.81% in [6]. The Percent Effect is 0.18% in assay [7]; 13.2% in assay [8]; 0.493% in assay [9]; -6.17% in assay [10]; -1.03% in assay [11].

Take `CCC(C)NC(=O)NCCCn1nc2ccccn2c1=O` (stereo not drawn): the Percent Effect in assay [1] was -2.08%; in [2], 13.5%; in assay [3], -4.74%; in assay [4], -3.56%; in assay [5], 7.08%; in assay [6] it was -3.61%. The Percent Effect was 16.4% in [7]; -114% in assay [8]; 1.48% in [9]; 18.5% in assay [10]; -14.5% in [11].

For `c1cnn(C2CN(Cc3nc(-c4ccsc4)no3)C2)c1`, the Percent Effect was -3.15% in assay [1]; -10.5% in [2]; -7.01% in assay [3]; 2.96% in [4]; 8.27% in [5]; 1.15% in assay [6]. For the same compound, the Percent Effect in assay [7] was 12.7%; in assay [8] it was -0.515%; in [9] it was 4.41%; in assay [10], 12.2%; in [11] it was -4.96%.

In the case of `CCC1CN(CC(=O)Nc2sccc2C#N)CCO1` (stereo not drawn), the Percent Effect in [1] is -4.43%; in [2], -13.2%; in [3], -2.5%; in assay [4], 2.86%; in assay [5], 0.376%; in [6], 0%. In addition, the Percent Effect is 8.19% in assay [7]; -2.35% in [8]; 4.41% in assay [9]; 9.76% in assay [10]; -9.42% in assay [11].
